# Laboratory results reported in PubChem BioAssay.
# Inconclusive results are not listed. For some of these results: Entries with a potency or affinity are not part of this list. Calls of active or inactive are those of the source. Unless noted, how the calls were made is not given here.
# Legend:
# [1] = compounds altering circadian rhythm period length – cell-based, LOPAC library, luminescence reporter (AID 2774); conditions: circadian reporter cells, at 7 µM, actives lie on both sides;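 further: values are relative to mean of DMSO wells on each plate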
# [2] = system: Hepatitis C virus NS3 helicase; test: blockers of NS3h binding to ssDNA – biochemical, fluorescence polarization, LOPAC1280 library, primary screen (AID 687035; in the data active means inhibition above about 37%); conditions: Purified HCV NS3 helicase, Cy5-dT15 ssDNA binding fluorescence polarization; stronger effect = higher value; concentration not given here
# [3] = compounds altering Cy5-DNA-NS3h complex signal – biochemical, LOPAC1280, artefact control for HCV NS3 helicase inhibitor project (AID 687037); conditions: Cy5-DNA-NS3h complex fluorescence interference counterscreen
# [4] = blockers of cellular phospholipid synthesis – cell-based, LOPAC library, screen 4, primary screen (AID 1347384); conditions: animal cells, phospholipid biosynthesis inhibition screen; at 10 µM
# [5] = chitosan synthesis blockers in C. neoformans – flow cytometry, Cibacron Brilliant Red staining (AID 1347148); conditions: Cryptococcus neoformans chitosan, stronger effect = lower value; at 10 µM unless noted;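 further: compound exposure lasted three days at 37 degrees C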
# [6] = target: ATP-dependent translocase ABCB1 (Homo sapiens) (UniProt P08183); test: P-glycoprotein substrate transport blockade – cell-based (AID 377; in the data active means fluorescence slope change above about 50%); conditions: MDR1-expressing cells, fluorescent substrate accumulation slope; stronger effect = higher value; concentration not given here
# Sequence of ATP-dependent translocase ABCB1 (Homo sapiens) (P08183 whole entry, looked up): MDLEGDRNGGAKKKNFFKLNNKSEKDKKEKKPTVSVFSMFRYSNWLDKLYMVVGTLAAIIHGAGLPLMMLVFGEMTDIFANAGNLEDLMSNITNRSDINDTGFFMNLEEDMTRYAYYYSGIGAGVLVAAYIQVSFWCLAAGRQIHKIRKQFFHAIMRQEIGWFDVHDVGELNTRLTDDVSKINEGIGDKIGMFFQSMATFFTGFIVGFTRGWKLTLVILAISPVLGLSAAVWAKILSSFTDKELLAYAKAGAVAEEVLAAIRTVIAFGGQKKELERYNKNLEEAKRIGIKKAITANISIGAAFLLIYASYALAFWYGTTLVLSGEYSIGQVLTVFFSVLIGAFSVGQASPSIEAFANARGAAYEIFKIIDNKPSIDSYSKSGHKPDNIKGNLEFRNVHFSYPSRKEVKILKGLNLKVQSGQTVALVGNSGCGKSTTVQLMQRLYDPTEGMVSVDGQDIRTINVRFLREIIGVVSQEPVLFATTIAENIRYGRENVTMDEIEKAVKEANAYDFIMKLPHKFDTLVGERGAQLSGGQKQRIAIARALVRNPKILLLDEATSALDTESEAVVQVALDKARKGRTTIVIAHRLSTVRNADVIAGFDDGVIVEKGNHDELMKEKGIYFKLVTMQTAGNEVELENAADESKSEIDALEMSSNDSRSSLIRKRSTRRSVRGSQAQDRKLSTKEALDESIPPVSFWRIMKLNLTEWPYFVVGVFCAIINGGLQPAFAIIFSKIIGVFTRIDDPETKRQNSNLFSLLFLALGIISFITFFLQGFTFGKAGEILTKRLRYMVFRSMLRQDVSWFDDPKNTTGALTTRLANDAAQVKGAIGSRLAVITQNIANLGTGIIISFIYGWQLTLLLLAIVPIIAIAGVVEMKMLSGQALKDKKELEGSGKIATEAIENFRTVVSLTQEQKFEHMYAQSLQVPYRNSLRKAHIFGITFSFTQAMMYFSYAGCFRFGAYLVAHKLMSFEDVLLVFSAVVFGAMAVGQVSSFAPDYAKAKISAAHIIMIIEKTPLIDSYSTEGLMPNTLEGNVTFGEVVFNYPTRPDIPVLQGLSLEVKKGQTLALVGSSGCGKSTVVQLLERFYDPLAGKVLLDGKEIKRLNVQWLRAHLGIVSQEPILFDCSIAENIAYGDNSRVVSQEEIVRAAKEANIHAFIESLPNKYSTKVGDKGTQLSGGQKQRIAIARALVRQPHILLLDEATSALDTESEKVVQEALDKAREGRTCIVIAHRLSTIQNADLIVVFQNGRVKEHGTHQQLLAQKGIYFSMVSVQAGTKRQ
# [7] = compounds altering viability of human ES cells (AID 493140); conditions: human embryonic stem cell survival screen; stronger effect = higher value;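 further: cells exposed to compounds for four days before counting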
# [8] = EMT-state selective cytotoxicity in co-culture – imaging, PC-3E GFP, TEM4-18 mCherry, primary screen (AID 1345086;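 active means compounds killing one labelled cell type while sparing the other, by normalised counts and ratio limits, not self-fluorescent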;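 on all read-outs here: cells exposed to compound for 72 h before imaging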;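 on red/green cell ratio (normalised): normalised mesenchymal count divided by normalised epithelial count so high means epithelial killing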); conditions: PC-3E GFP / TEM4-18 mCherry co-culture, imaging cell counts, at 1 µM; for red/green cell ratio (normalised): actives lie on both sides, counts scaled to control wells, 1 = unselective
# [9] = viability loss in pontine glioma line – cell-based, JHH-DIPG-1, MIPE4.0, CellTiter-Glo, qHTS, dose response (AID 1347062; cut-off not given, nearly all actives have AC50 up to about 27 µM); conditions: JHH-DIPG-1 viability, CellTiter-Glo ATP luminescence
# [10] = viability loss in pontine glioma line – cell-based, SU-DIPG-IV, MIPE4.0, CellTiter-Glo, qHTS, dose response (AID 1347063; cut-off not given, nearly all actives have AC50 up to about 30 µM;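 further: compound exposure lasted 48 hours before the viability readout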); conditions: CellTiter-Glo ATP luminescence
# [11] = viability loss in pontine glioma line – cell-based, SU-DIPG-XIII, MIPE5.0, CellTiter-Glo, qHTS, dose response (AID 1347064; cut-off not given, nearly all actives have AC50 up to about 23 µM); conditions: CellTiter-Glo ATP luminescence
# [12] = growth inhibition of DIPG cells – cell-based, MIPE4.0 library, CellTiter-Glo luminescence, qHTS (AID 1347066; cut-off not given, nearly all actives have AC50 up to about 30 µM;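 further: cells exposed to compound for 48 hours before readout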); conditions: SU-DIPG-VI viability, CellTiter-Glo ATP luminescence
# [13] = target: NAD(+) hydrolase SARM1 (Homo sapiens) (UniProt Q6SZW1); test: blocking NAD cleavage by SARM1 SAM-TIR – cell lysate, NAD-Glo luminescence (AID 1508614;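 active means compound whose remaining NAD level is above about 45 nM, limit read from the data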); conditions: SAM-TIR HEK293T lysate NADase, at 1 µM, stronger effect = higher value
# Sequence of NAD(+) hydrolase SARM1 (Homo sapiens) (Q6SZW1 whole entry, looked up, the tested form may be a part): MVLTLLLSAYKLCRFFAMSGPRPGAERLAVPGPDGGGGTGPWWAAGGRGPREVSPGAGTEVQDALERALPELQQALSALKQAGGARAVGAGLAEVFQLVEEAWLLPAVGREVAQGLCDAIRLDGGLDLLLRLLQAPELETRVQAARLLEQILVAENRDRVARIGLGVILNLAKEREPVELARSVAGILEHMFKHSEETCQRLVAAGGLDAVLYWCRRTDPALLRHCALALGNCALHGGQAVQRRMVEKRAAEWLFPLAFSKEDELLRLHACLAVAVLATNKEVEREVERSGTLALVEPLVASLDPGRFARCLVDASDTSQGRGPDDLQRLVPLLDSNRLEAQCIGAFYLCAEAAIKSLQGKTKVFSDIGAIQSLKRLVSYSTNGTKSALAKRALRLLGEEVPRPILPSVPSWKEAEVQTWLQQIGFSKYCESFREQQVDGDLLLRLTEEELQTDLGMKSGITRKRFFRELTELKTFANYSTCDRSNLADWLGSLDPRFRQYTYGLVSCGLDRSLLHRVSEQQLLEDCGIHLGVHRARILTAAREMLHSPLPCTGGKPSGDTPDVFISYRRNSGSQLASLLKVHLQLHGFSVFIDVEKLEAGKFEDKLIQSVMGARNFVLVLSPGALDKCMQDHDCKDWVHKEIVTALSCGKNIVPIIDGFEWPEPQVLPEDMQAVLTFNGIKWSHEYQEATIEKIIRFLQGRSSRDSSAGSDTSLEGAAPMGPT
# [14] = target: Mitogen-activated protein kinase 7 (Homo sapiens) (UniProt Q13164); test: Gal4-ERK5 driven luciferase induction – cell-based, HTS, primary screen (AID 1508626;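 active means luciferase signal above three times the same-plate solvent-only control wells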;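 further: luciferase driven by Gal4-ERK5 fusion binding five Gal4 sites before minimal TATA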); conditions: HeLa Gal4-ERK5 transactivation, 18 h, at 5 µM, stronger effect = higher value
# Sequence of Mitogen-activated protein kinase 7 (Homo sapiens) (Q13164 whole entry, looked up, the tested form may be a part): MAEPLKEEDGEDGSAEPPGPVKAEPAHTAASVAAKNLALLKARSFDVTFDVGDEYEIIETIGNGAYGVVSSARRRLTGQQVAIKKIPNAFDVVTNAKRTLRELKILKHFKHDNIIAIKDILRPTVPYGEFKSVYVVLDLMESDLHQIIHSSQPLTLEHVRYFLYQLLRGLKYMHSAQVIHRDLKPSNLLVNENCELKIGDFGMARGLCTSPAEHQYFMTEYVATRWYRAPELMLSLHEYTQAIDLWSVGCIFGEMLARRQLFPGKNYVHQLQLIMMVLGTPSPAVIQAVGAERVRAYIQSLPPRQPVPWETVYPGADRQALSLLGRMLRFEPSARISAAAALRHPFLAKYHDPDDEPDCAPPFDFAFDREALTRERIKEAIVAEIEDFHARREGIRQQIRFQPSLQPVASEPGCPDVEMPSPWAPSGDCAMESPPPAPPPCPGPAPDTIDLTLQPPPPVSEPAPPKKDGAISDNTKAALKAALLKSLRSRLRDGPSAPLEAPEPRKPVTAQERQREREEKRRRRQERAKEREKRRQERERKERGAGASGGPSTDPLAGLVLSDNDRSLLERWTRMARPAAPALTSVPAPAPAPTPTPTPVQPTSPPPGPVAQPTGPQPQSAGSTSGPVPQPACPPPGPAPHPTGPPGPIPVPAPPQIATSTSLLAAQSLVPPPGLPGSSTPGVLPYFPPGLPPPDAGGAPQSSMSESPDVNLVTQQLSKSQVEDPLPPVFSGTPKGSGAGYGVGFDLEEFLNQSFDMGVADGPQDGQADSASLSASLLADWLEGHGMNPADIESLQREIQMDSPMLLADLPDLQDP
# [15] = blockers of polyQ-driven CASP3 activation – cell-based (AID 1583); conditions: polyglutamine-induced caspase-3 activation, cell assay; stronger effect = higher value;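 tested at 10 µM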
# [16] = yeast 75Q aggregation reduction – 75Q-TubU reporter (AID 1593); conditions: Yeast 75Q polyglutamine aggregation reporter
# [17] = restoration of touch response, mutant HTT neurons – whole organism, C. elegans mechanosensory neurons, N-terminal huntingtin (AID 1599); conditions: C. elegans polyQ-huntingtin mechanosensory neurons, stronger effect = higher value
# [18] = system: Aerobactin synthetase IucA (Klebsiella pneumoniae); test: inhibition of K. pneumoniae IucA enzyme – biochemical, Tocris library, absorbance (AID 1345561); conditions: purified IucA enzyme assay, absorbance (OD) read-out; stronger effect = lower value;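 tested at 8 µM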;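 further: 100% = enzyme without compound and 0% = no enzyme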
# [19] = viability loss in pontine glioma line – cell-based, SU-DIPG-XIII, MIPE4.0, CellTiter-Glo, qHTS, dose response (AID 1347061; cut-off not given, nearly all actives have AC50 up to about 37 µM;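 further: cells exposed to compound for 48 hours before readout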); conditions: CellTiter-Glo ATP luminescence
# [20] = measured here: epithelial PC-3E GFP cell survival
# [21] = measured here: mesenchymal TEM4-18 mCherry cell survival
structure (smiles),measurement,setting,value
c1ccc(-c2ccccn2)nc1,period change,[1],-0.19 h (inactive)
same,inhibition,[2],-3% (inactive)
same,fluorescence ratio (interference),[3],1 (inactive)
same,outcome,[4],inactive
O=c1[nH]c2ccccc2c2ccccc12,period change,[1],0.13 h (inactive)
same,inhibition,[2],-3% (inactive)
same,fluorescence ratio (interference),[3],1 (inactive)
same,fold fluorescence,[5],3.09 [at 256.1 µM] (inactive)
same,outcome,[4],inactive
O=C(OC1C[C@@H]2CC3C[C@H](C1)N2CC3=O)c1c[nH]c2ccccc12 (some centres not stated),outcome,[4],inactive
CC(C(O)c1ccc(O)cc1)N1CCC(Cc2ccccc2)CC1 (configuration not stated),fluorescence slope change,[6],23.8% (inactive)
same,period change,[1],0.3 h (inactive)
same,survival,[7],3.25 (inactive)
same,inhibition,[2],-4% (inactive)
same,fluorescence ratio (interference),[3],0.9 (inactive)
same,outcome,[4],inactive
CN(C)[C@@H]1C(=O)C(C(=O)NCN2CCCC2)=C(O)[C@@]2(O)C(=O)C3=C(O)c4c(O)cccc4[C@@](C)(O)C3CC12 (some centres not stated),fluorescence slope change,[6],66.4% (active)
same,survival,[7],2.5 (inactive)
CO[C@H]1/C=C/O[C@@]2(C)Oc3c(C)c(O)c4c(O)c(c5c(c4c3C2=O)NC2(CCN(CC(C)C)CC2)N=5)=NC(=O)/C(C)=C\C=C\[C@H](C)[C@H](O)[C@@H](C)[C@@H](O)[C@@H](C)[C@H](OC(C)=O)[C@@H]1C,survival,[7],5.5 (inactive)
CCCc1nc(C(C)(C)O)c(C(=O)O)n1Cc1ccc(-c2ccccc2-c2nn[nH]n2)cc1,red/green cell ratio (normalised),[8],1.01 (inactive)
same,normalised cell number,[8]; [20],1.21
same,normalised cell number,[8]; [21],1.22
same,outcome,[9],inactive
same,outcome,[10],inactive
same,outcome,[11],inactive
same,outcome,[12],inactive
same,remaining NAD,[13],10 nM (inactive)
CCN(CC)CCOc1ccc(C(=C(Cl)c2ccccc2)c2ccccc2)cc1,remaining NAD,[13],10 nM (inactive)
same,luciferase signal,[14],68 AU (inactive)
CN(C)CC/C=C1/c2ccccc2COc2ccccc21,inhibition,[15],-9.13%
same,score,[16],1.4
same,rescue above control,[17],2.19
same,red/green cell ratio (normalised),[8],1.04 (inactive)
same,normalised cell number,[8]; [20],1.34
same,normalised cell number,[8]; [21],1.4
same,remaining activity,[18],123% (inactive)
CO[C@H]1O[C@@H]2O[C@@]3(C)CC[C@H]4[C@H](C)CC[C@@H]([C@H]1C)[C@@]24OO3,outcome,[19],inactive
same,outcome,[9],inactive
same,outcome,[10],inactive
same,outcome,[11],inactive
same,outcome,[12],inactive
same,remaining NAD,[13],10 nM (inactive)
C[C@]12C=CC(=O)C=C1CC[C@@H]1[C@@H]2[C@@H](O)C[C@@]2(C)[C@H]1CC[C@]2(O)C(=O)COC(=O)CCC(=O)O,remaining NAD,[13],10 nM (inactive)
same,luciferase signal,[14],80 AU (inactive)
COc1cc(N)c(Cl)cc1C(=O)N[C@@H]1CCN(CCCOc2ccc(F)cc2)C[C@@H]1OC,remaining activity,[18],111% (inactive)
COCC1=C(C(=O)OC(C)OC(=O)OC(C)C)N2C(=O)[C@@H](NC(=O)/C(=N\OC)c3csc(N)n3)[C@H]2SC1 (some centres not stated),remaining NAD,[13],10 nM (inactive)
same,luciferase signal,[14],40 AU (inactive)
CN1CCN2c3ncccc3Cc3ccccc3C2C1 (configuration not stated),remaining activity,[18],106% (inactive)
same,outcome,[19],inactive
same,outcome,[9],inactive
same,outcome,[11],inactive
same,outcome,[12],inactive
